This note sets out measurements from PubChem BioAssay (NCI).

About 83,000 compounds went through this panel and 20% of them were active in at least one assay; those are over-represented in the sample as a whole.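 48-hour exposure, single concentration, 96-well plates; percent growth endpoint where 0 means no net growth. Active: below 10.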 Calls of active or inactive are those of the source.

One assay deals with A498 renal. Kind of assay: NCI-60 one-dose screen, 48 h (100 = growth as untreated, 0 = no growth, -100 = all killed). To be noted: 10 µM unless noted.
As for `CCOC(=O)c1c(N)c(C#N)cn1-c1cc(OC)c(OC)c(OC)c1`, the growth was 93.7% (inactive).
Same read-out and setting: the same measure for `CC(=O)C1=C(C)NC(NNC(N)=S)=NC1c1ccccc1` (stereo not given): 2.72% (active).
On to `NS(=O)(=O)c1ccc(Nc2nc(N/N=C/c3ccccn3)nc(Nc3ccccc3)n2)cc1`, for which the growth was -67.6% (active).
Still for that read-out and setting: the same measure for `Oc1cccc2ccc(-c3nnc(SCc4ccc(O)c5ncccc45)o3)nc12`: 35.2% (inactive); for `O=C1CCCC2=C1C(c1c[nH]c3ccc(Br)cc13)Cc1cc(Br)ccc1N2` (stereo not given): 13.5% (inactive); for `COC(=O)c1[nH]nc2c1C1(C(=O)N(C)c3ccccc31)C(C#N)=C(N)O2` (stereo not given): 90.2% (inactive).
For `CC1=NC2=NC(=O)/C(=C3/N=C(C)C=C(c4ccccc4)N3N)NN2C(c2ccccc2)=C1`, the growth is 127% (inactive).
`Nc1cc(-c2c[nH]c3ccc(Br)cc23)nc2cc(-c3c[nH]c4ccc(Br)cc34)nn12`: the growth was 7.08% (active).
Regarding `O=S(=O)(NCCNc1nccc(-n2cnc3ccccc32)n1)c1ccc(Cl)cc1`, the growth was 84.8% (inactive).
As for `COc1ccc(Cn2cc3c(c2-c2cc(OC)c(OC)c(OC)c2)CCc2c(CN4CCOCC4)noc2-3)cc1`, the growth is -0.0936% (active).
Same read-out and setting: the same measure for `CN(C)CCN(C)c1ccc2ncc(C#Cc3cncc(C(=O)Nc4ccc(CN5CCN(C)CC5)c(C(F)(F)F)c4)c3)n2n1`: 112% (inactive); for `CCO/C=N/C1=C(C#N)C(c2ccc(F)cc2)c2sc3c(CC)cccc3c2O1` (stereo not given): -3.45% (active).
Still for that read-out and setting: for `COc1ccc(/C=C/C(=O)c2cccc(NC(=O)CSc3nc4ccccc4c(=O)n3-c3ccccc3)c2)cc1OC` the value was 99.4% (inactive); for `CCN1CCN(Cc2cn(-c3ccc(S(N)(=O)=O)cc3)nn2)CC1`, 103% (inactive); for `Cc1cccc2c3c(sc12)C(c1ccc(Cl)cc1)c1c(nc(CC(=O)Nc2ccccc2)[nH]c1=O)O3` (stereo not given), 41.5% (inactive).
Same read-out and setting: the same measure for `C=C=COc1cccc(/C(N)=N/C(N)=N/c2nc3ccccc3s2)c1`: 79.7% (inactive); for `Cc1cc2nc(C(Cl)Cl)nc(-c3cccs3)n2n1`: -40.7% (active).

A further assay has as its system CCRF-CEM leukemia. The description is as above. The conditions noted are these: 10 µM unless noted.
`COc1cc(-c2nnc(SCc3ccc(O)c4ncccc34)n2-c2ccccc2)cc(OC)c1OC`: the growth is 5.95% (active).
As to `CN1c2ccccc2Sc2cc(C=C(C#N)C#N)ccc21`, the growth is 102% (inactive).
Still for that read-out and setting: the same measure for `CC(=O)N(C)C1CCc2c(sc(NC(=O)c3ccc(C(C)(C)C)cc3)c2C(N)=O)C1` (stereo not given): 69.3% (inactive); for `COc1cc(/C=N/NC(=O)c2cn(C3CC3)c3c(OC)c(N4CC5CCCNC5C4)c(F)cc3c2=O)ccc1O` (stereo not given): 2.53% (active).
Same read-out and setting: the same measure for `CC1(C)[C@@H](O)CC[C@]2(C)[C@H]3CC[C@@H]4[C@H]5[C@H](C(=O)/C=C\c6ccc([N+](=O)[O-])cc6)CC[C@]5(O)CC[C@@]4(C)[C@]3(C)CC[C@@H]12`: 12% (inactive).
With `CCCCCc1ccc(S(=O)(=O)Nc2cccc(-c3csc(NC(=O)CN4CCN(C)CC4)n3)c2)cc1`, the growth was 27.2% (inactive).
Consider `O=S(=O)(NCCNc1nccc(-n2cnc3ccccc32)n1)c1ccc(Br)cc1`, for which the growth is 101% (inactive).
Same read-out and setting: for `COc1ccccc1-n1cc(C#N)c(N)c1C(=O)c1ccc(Br)cc1` the value was 68.3% (inactive).
Still for that read-out and setting: for `COc1cc2oc(-c3cccc(C(=O)N[C@@H](CC(C)C)C(=O)OC(C)(C)C)c3)cc(=O)c2c(OC)c1OC` the value was 40.2% (inactive).
The same measure, in the same setting: for `CC1(C)CC[C@]23CC[C@]4(C)[C@H](CC[C@@H]5[C@@]6(C)CCCN(CO)C(C)(C)[C@@H]6CC[C@]54C)[C@H]2[C@H]1OC3` the value was 58.5% (inactive).
For `CCOC(=O)c1c(NC(=O)c2ccccc2C(F)(F)F)sc2c1CCC(=O)C2`, the growth was 10.3% (inactive).
Take `COc1ccc(N2C(=O)c3cc(Cl)ccc3NC2SCc2ccccc2)cc1` (stereo not given): the growth is 92.2% (inactive).
Take `CCCCCc1ccc(S(=O)(=O)Nc2cccc(-c3csc(NC(=O)CNCCN(C)C)n3)c2)cc1`: the growth was 63.5% (inactive).
Consider `O=C1CCCc2nc(Nc3ccc(S(=O)(=O)Nc4ccc([N+](=O)[O-])cc4)cc3)ncc21`, for which the growth is 99.8% (inactive).
Same read-out and setting: the same measure for `Clc1nc2ccccc2nc1-c1nnc(C2CCCCC2)o1`: 84.9% (inactive); for `Cc1ccc(C2=NN(C)C(=O)C3(CCCC3)C2)cc1`: 111% (inactive); for `O=C1[C@H]2Cc3c([nH]c4ccccc34)[C@@H](c3c(Cl)cccc3Cl)N2C(=O)CN1C1CCN(CC2CCCCC2)CC1`: 47.2% (inactive).
The same measure, in the same setting: for `NC(=O)c1cccc(-n2ccc3cc(NC(=O)Nc4ccc(N5CCOCC5)c(C(F)(F)F)c4)ccc32)n1` the value was 1.21% (active).
